# Article PMC5540273 (PLoS ONE, 2017)
# Assays:
# Conditions in all cases: concentration: 1 μM, replicates: in singlicate; n = 1
# SRPK1 = system: SRPK1
# SRPK2 = system: SRPK2
# SRPK3 = system: SRPK3
# STK16 = system: STK16
# STK33 = system: STK33
# STK35 = system: STK35
# STK36 = system: STK36
# STK39 = system: STK39
# SYK = system: SYK
# SgK110 = system: SgK110
# 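Note: KINOMEscan kinase panel screen.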
Compound,%Inh (SRPK1),%Inh (SRPK2),%Inh (SRPK3),%Inh (STK16),%Inh (STK33),%Inh (STK35),%Inh (STK36),%Inh (STK39),%Inh (SYK),%Inh (SgK110)
Cc1cc(Nc2nc(-c3cccc(C)n3)nc3ccccc23)ccn1 [GW872411],0%,0%,13%,0%,0%,3%,0%,0%,0%,0%
COc1ccc(-n2cnc3c(N)ncnc32)cc1 [SKF-97236],28%,0%,15%,38%,20%,0%,0%,0%,18%,0%
COc1ccc(CNC(=O)NC2CCN(c3ccnc(Nc4ccc(F)cc4)n3)C2)cc1 (stereo not shown) [GSK1379706],0%,80%,21%,19%,14%,0%,27%,13%,34%,0%
CCC(=O)c1c(-c2ccccc2)c2cc(Cl)ccc2c(=O)n1Cc1cc(C(=O)NC2CC2)n(C)n1,0%,19%,0%,6%,0%,51%,0%,13%,0%,11%
